Experimental data from PubChem BioAssay (NCATS).
Records with an inconclusive call do not appear. Where a call stands in place of a potency, no number is given. Unmarked numbers belong to inactive results. Calls of active or inactive are those of the source. Calls follow the shape of the dose curve; as a rule, active = well fitted cell-killing curve with a large enough effect; inconclusive = small, poorly fitted or top-dose-only effect, or effect the other way; inactive = flat fitted curve, though single readings scatter.

Test system: SKOV3
Assay: Primary qHTS to identify gynecologic anti-cancer compounds using libraries of approved drugs and bioactive compounds (AID 1345084); also: nearly all actives have a fitted effect of over 55% in size
Details: Gynecologic cancer cell panel viability, ATPlite luminescence, 48 h; series mostly up to 57.5 µM
Outline: (§1)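 ATP-based viability (ATPlite), 1,000 cells/well, 16 h pre-incubation, 48 h compound at 37 C, 5% CO2, 15 min RT before read.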
Potency is read from the fitted curve at half-maximal effect.

| SMILES | Potency | activity change, negative = cytotoxicity |
| --- | --- | --- |
| CN(Cc1cccc(-c2ccncc2)c1)C(=O)Oc1ccc(-c2ccc(C(N)=O)cc2)cc1 | inactive | – |
| CN(C(=O)C(c1ccccc1)c1ccccc1)[C@H](CN1CC[C@H](O)C1)c1ccccc1 | inactive | – |
| Fc1cc(F)c2c(c1)C1C=CCC1C(c1cccnc1)N2 (centres undefined) | 11.2 µM (active) | – |
| C/C=C(\C)C(=O)OC1CC2C(CC=C3CC(OC4CC(OC)C(OC5CC(OC)C(OC6CC(OC)C(OC7CC(OC)C(O)C(C)O7)C(C)O6)C(C)O5)C(C)O4)CCC32C)C2(O)CCC(C(C)=O)C12C (centres undefined) | – | -3.35% [at 11.6 µM] |
| CN=C(NS(=O)(=O)c1ccc(Cl)cc1)N1C[C@H](c2ccccc2)C(c2ccc(Cl)cc2)=N1 | inactive | – |
| COC1CC(O[C@H]2CC[C@@]3(C)C(CCC4C3CC[C@]3(C)C(C5=CC(=O)OC5)CCC43O)C2)OC(C)C1OC1OC(COC2OC(CO)C(O)C(O)C2O)C(O)C(O)C1O (some centres undefined) | 3.16 µM (active) | – |
| C[C@@H]1O[C@@H](OC2CCC3(C=O)C(CCC4C3CCC3(C)C(C5=CC(=O)OC5)C(O)CC43O)C2)[C@H](O)[C@H](O)[C@H]1O[C@@H]1O[C@H](CO)[C@@H](O)[C@H](O)[C@H]1O (some centres undefined) | 11.2 µM (active) | – |
| Cc1c(N[C@@H](c2nnc(-c3ccc(C#N)cc3)o2)[C@H](C)O)ccc(C#N)c1Cl | inactive | – |
| CC12CCC3C(C1)c1c(cc(O)c(C(=O)c4ccccc4)c1OC3(C)C)O2 (centres undefined) | inactive | – |
| C=C1C(=O)CC2OC2(C)CC2OC(=O)C(=C)C2C(O)C1OC(=O)/C(C)=C\C (centres undefined) | inactive | – |
| CN1C(=O)[C@@H](Cc2c[nH]c3ccccc23)N=C(c2ccccc2F)c2ccccc21 | inactive | – |
| CCCCCCC1C(=O)O[C@H](C)[C@H](NC(=O)c2cccc(NC=O)c2O)C(=O)O[C@@H](C)[C@@H]1OC(=O)CC(C)C (some centres undefined) | 0.794 µM (active) | – |
| C=C(C)[C@@]12O[C@@H]1[C@@]1(C)C(=CC2=O)CC[C@@H](OC(C)=O)[C@@H]1C | 3.16 µM (active) | – |
| c1ccc([C@@H]2C[C@H]2NC2CCNCC2)cc1 | inactive | – |
| C=C1C2(C)CC3C(C)(O)C4=CC(=O)OC(C)(C)C4=CCC3(C)C13C(=O)OC(C)C3(O)C2=O (centres undefined) | inactive | – |
| CN(C)[C@@H]1C(=O)C(C(N)=O)=C(O)[C@@]2(O)C(=O)C3=C(O)c4c(O)ccc(Cl)c4[C@@](C)(O)C3C[C@@H]12 (some centres undefined) | inactive | – |
| CC(=O)O[C@H]1C[C@]2(O)[C@@H]3CC[C@@H]4C[C@@H](O)CC[C@]4(C)[C@H]3CC[C@]2(C)[C@H]1c1ccc(=O)oc1 | 0.1 µM (active) | – |
| CN1CCC2=C(C1)c1ccccc1Cc1ccccc12 | inactive | – |
| CCOc1ccc(Oc2ccc(OCc3cc(F)ccc3F)cc2)c(N)c1 | inactive | – |
| CCN1C[C@]2(COC)CC[C@H](O)[C@@]34C5C[C@@H]6[C@@H](OC)C[C@@](OC(C)=O)(C5[C@@H]6OC(C)=O)[C@H]([C@H](OC)C23)[C@@H]14 (some centres undefined) | inactive | – |
| CC(C)[C@H](NC(=O)c1nn(Cc2ccc(F)cc2)c2ccccc12)C(N)=O | inactive | – |
| Cc1ccc2c(c1)[C@H]1CN(C)CC[C@H]1N2C(=O)CSc1nnnn1-c1ccc(Cl)cc1 | inactive | – |
| C[C@]12CC[C@H](O)C[C@@H]1CC[C@@H]1[C@@H]2CC[C@]2(C)C(=O)CC[C@@H]12 | inactive | – |
| CC(=O)OC[C@]12[C@H](OC(C)=O)C(=O)[C@@H]3[C@@H](O)[C@@]14O[C@@]3(C)COC(=O)c1cccnc1[C@@H](C)[C@H](C)C(=O)O[C@@H]([C@H](OC(C)=O)[C@@H]2OC(C)=O)[C@]4(C)O | inactive | – |
| CN1C(=O)N(c2ccc(C#N)c(C(F)(F)F)c2)C(=O)[C@@]1(CO)c1ccccc1 | inactive | – |
| CCCCCn1cc(C(=O)Oc2cccc3cccnc23)c2ccccc21 | inactive | – |
| C[C@]12CC[C@H](O)C[C@@]1(O)CC[C@@H]1[C@@H]2CC[C@]2(C)[C@@H](c3ccc(=O)oc3)CC[C@]12O | inactive | – |
| COC(=O)C12C(=O)C(C)(O)C(=O)C1(C)C(C)=CC1C34CCC(OC3=O)C(C)(C)C4CCC12C (centres undefined) | inactive | – |

Test system: Tov-21-G
Assay: as above
Details: Gynecologic cancer cell panel viability, ATPlite luminescence, 48 h; series mostly up to 57.5 µM
Outline: as §1

| SMILES | Potency | activity change, negative = cytotoxicity |
| --- | --- | --- |
| CC1=CC(=O)[C@@H](O)[C@@]2(C)C1C[C@H]1OC(=O)[C@H](O)[C@@]3(O)[C@@H](C)[C@@H](O)[C@H](O)C2[C@@]13C (some centres undefined) | 11.2 µM (active) | – |
| CN(Cc1cccc(-c2ccncc2)c1)C(=O)Oc1ccc(-c2ccc(C(N)=O)cc2)cc1 | inactive | – |
| CN(C(=O)C(c1ccccc1)c1ccccc1)[C@H](CN1CC[C@H](O)C1)c1ccccc1 | inactive | – |
| C/C=C(\C)C(=O)OC1CC2C(CC=C3CC(OC4CC(OC)C(OC5CC(OC)C(OC6CC(OC)C(OC7CC(OC)C(O)C(C)O7)C(C)O6)C(C)O5)C(C)O4)CCC32C)C2(O)CCC(C(C)=O)C12C (centres undefined) | – | 1.18% [at 11.6 µM] |
| CN=C(NS(=O)(=O)c1ccc(Cl)cc1)N1C[C@H](c2ccccc2)C(c2ccc(Cl)cc2)=N1 | inactive | – |
| COC1CC(O[C@H]2CC[C@@]3(C)C(CCC4C3CC[C@]3(C)C(C5=CC(=O)OC5)CCC43O)C2)OC(C)C1OC1OC(COC2OC(CO)C(O)C(O)C2O)C(O)C(O)C1O (some centres undefined) | 2.24 µM (active) | – |
| C[C@@H]1O[C@@H](OC2CCC3(C=O)C(CCC4C3CCC3(C)C(C5=CC(=O)OC5)C(O)CC43O)C2)[C@H](O)[C@H](O)[C@H]1O[C@@H]1O[C@H](CO)[C@@H](O)[C@H](O)[C@H]1O (some centres undefined) | 3.98 µM (active) | – |
| Cc1c(N[C@@H](c2nnc(-c3ccc(C#N)cc3)o2)[C@H](C)O)ccc(C#N)c1Cl | inactive | – |
| CC12CCC3C(C1)c1c(cc(O)c(C(=O)c4ccccc4)c1OC3(C)C)O2 (centres undefined) | inactive | – |
| CN1C(=O)[C@@H](Cc2c[nH]c3ccccc23)N=C(c2ccccc2F)c2ccccc21 | inactive | – |
| C=C(C)[C@@]12O[C@@H]1[C@@]1(C)C(=CC2=O)CC[C@@H](OC(C)=O)[C@@H]1C | 10 µM (active) | – |
| c1ccc([C@@H]2C[C@H]2NC2CCNCC2)cc1 | inactive | – |
| CC(C)[C@H]1OC(=O)[C@H](Cc2ccccc2)N(C)C(=O)[C@@H](C(C)C)OC(=O)[C@H](Cc2ccccc2)N(C)C(=O)[C@@H](C(C)C)OC(=O)[C@H](Cc2ccccc2)N(C)C1=O | inactive | – |
| C=C1C2(C)CC3C(C)(O)C4=CC(=O)OC(C)(C)C4=CCC3(C)C13C(=O)OC(C)C3(O)C2=O (centres undefined) | inactive | – |
| CN(C)[C@@H]1C(=O)C(C(N)=O)=C(O)[C@@]2(O)C(=O)C3=C(O)c4c(O)ccc(Cl)c4[C@@](C)(O)C3C[C@@H]12 (some centres undefined) | inactive | – |
| CC(=O)O[C@H]1C[C@]2(O)[C@@H]3CC[C@@H]4C[C@@H](O)CC[C@]4(C)[C@H]3CC[C@]2(C)[C@H]1c1ccc(=O)oc1 | 0.0891 µM (active) | – |

| SMILES | Potency | activity change, negative = cytotoxicity |
| --- | --- | --- |
| CN1CCC2=C(C1)c1ccccc1Cc1ccccc12 | inactive | – |
| C=C(C)C(=O)O[C@H]1[C@@H]2[C@H](C)C(=O)O[C@@H]2C[C@@H](C)[C@@H]2C=CC(=O)[C@]21C | 8.91 µM (active) | – |
| CCOc1ccc(Oc2ccc(OCc3cc(F)ccc3F)cc2)c(N)c1 | inactive | – |
| CCN1C[C@]2(COC)CC[C@H](O)[C@@]34C5C[C@@H]6[C@@H](OC)C[C@@](OC(C)=O)(C5[C@@H]6OC(C)=O)[C@H]([C@H](OC)C23)[C@@H]14 (some centres undefined) | inactive | – |
| CC(C)[C@H](NC(=O)c1nn(Cc2ccc(F)cc2)c2ccccc12)C(N)=O | inactive | – |
| CCCN(CCC)[C@@H]1CCc2ccc3[nH]c(C#N)cc3c2C1 | inactive | – |
| Cc1ccc2c(c1)[C@H]1CN(C)CC[C@H]1N2C(=O)CSc1nnnn1-c1ccc(Cl)cc1 | inactive | – |
| COC1CCCC(C)OC(=O)Cc2cc(O)cc(O)c2C(=O)C1 (centres undefined) | inactive | – |
| C[C@]12CC[C@H](O)C[C@@H]1CC[C@@H]1[C@@H]2CC[C@]2(C)C(=O)CC[C@@H]12 | inactive | – |
| CC(=O)OC[C@]12[C@H](OC(C)=O)C(=O)[C@@H]3[C@@H](O)[C@@]14O[C@@]3(C)COC(=O)c1cccnc1[C@@H](C)[C@H](C)C(=O)O[C@@H]([C@H](OC(C)=O)[C@@H]2OC(C)=O)[C@]4(C)O | inactive | – |
| CN1C(=O)N(c2ccc(C#N)c(C(F)(F)F)c2)C(=O)[C@@]1(CO)c1ccccc1 | inactive | – |
| CCCCCn1cc(C(=O)Oc2cccc3cccnc23)c2ccccc21 | inactive | – |
| COc1cc(O)c2c(c1)CCC[C@@H](O)[C@H](O)C(=O)/C=C\C[C@H](C)OC2=O | 1.78 µM (active) | – |
| C[C@]12CC[C@H](O)C[C@@]1(O)CC[C@@H]1[C@@H]2CC[C@]2(C)[C@@H](c3ccc(=O)oc3)CC[C@]12O | inactive | – |
| COC(=O)C12C(=O)C(C)(O)C(=O)C1(C)C(C)=CC1C34CCC(OC3=O)C(C)(C)C4CCC12C (centres undefined) | inactive | – |
